HT1080-NT tox = kills 2HG-producing HT-1080-NT fibrosarcoma cells; HT-1080-NT fibrosarcoma viability, CellTiter-Glo ATP luminescence, 48 h; Potency, µM (top dose mostly 46.1 µM), hits mostly cytotoxic; hit rate 1.6% among 360,000; AID 686970;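 also: NT is the 2HG producing partner of a matched IDH1 knockdown line; nearly all actives have a fitted effect of over 55% in size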
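Luminescent CellTiter-Glo readout after 48 hours of compound exposure at 37 degrees C defined viability of HT-1080-NT cells. Activity was normalized to DMSO wells and cell-free media wells; concentration-response curves were fitted and assigned curve classes.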
IL-1B inflam inh = inhibitors of inflammasome signaling (IL-1 beta secretion); THP-1 LPS/ATP IL-1B secretion, AlphaLISA, 16 h; hits give low values; hit rate 4.7% among 360,000; AID 743279; activity change, % at 57.5 µM; in the data active = activity change below about -50%; inconclusive = mostly about -30% to -49%
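THP-1 cells pretreated 1 hr with compounds (up to 57.5 uM final), then stimulated with LPS (250 ng/mL final) plus ATP (1.25 mM final); secreted IL-1B measured by AlphaLISA after 16 hr, decreased signal indicating inhibition.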
HT1080 IDH1KD tx = toxicity to HT-1080 IDH1 knockdown cells (counter line) | HT-1080 IDH1 knockdown viability, ATP luminescence, 48 h | Potency, µM (doses to about 46.1 µM), usual class: cytotoxic | hit rate 2% among 360,000 | AID 686971
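IDH1KD HT-1080 cells, 750/well, RPMI + 5% FBS; compound pinned after 2 h settling; 48 h, 37 °C; CellTiter-Glo luminescence; % activity normalised to DMSO and no-cell wells; curves fitted, classed by r2 and efficacy.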
DT40 TDP1 no CPT = qHTS for Inhibitors of human tyrosyl-DNA phosphodiesterase 1 (TDP1): qHTS in cells in absence of CPT | hit rate 15% among 420,000 | DT40 Tdp1-/- hTDP1 cells, no CPT, ATP luminescence, 48 h | AID 686978, 2013 | Potency, µM (titrated, usually from 46.2 µM), actives largely listed as inhibitors; also: nearly all actives have a fitted effect of over 55% in size
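A cellular qHTS used chicken DT40 cells lacking endogenous Tdp1 but carrying stably transfected human TDP1. Compounds were applied without camptothecin, and cell growth kinetics were judged by ATP-dependent luminescence after ≥48 hr.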
ELG1 DNA repair = ELG1-dependent DNA repair inhibition; HEK293T ELG1-luciferase reporter, luminescence, 16 h; DNA damage induced by 5-fluorouridine; Potency, µM (titrated, usually from 46.1 µM), actives largely listed as inhibitors; hit rate 2.3% among 330,000; AID 504467; also: nearly all actives have a fitted effect of over 55% in size
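Luminescence from the luciferase reporter, measured 30 min after ONE-Glo reagent at room temperature, was the read-out. Beforehand, 2,000 cells per well were exposed for 16 hr at 37 °C to 5-fluorouridine together with compound or vehicle.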
TDP1 cell CPT = growth inhibition of DT40 Tdp1-/-;hTDP1 cells with camptothecin (screen for TDP1 inhibitors) | chicken DT40 Tdp1-/-;hTDP1 cells + 20 nM CPT, ATP luminescence, 48 h | Potency, µM (doses to about 46.2 µM), hits mostly inhibitors | hit rate 12% among 420,000; also: nearly all actives have a fitted effect of over 55% in size
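Chicken DT40 Tdp1-/- cells complemented with human TDP1, 400 cells/well, exposed to compounds plus 20 nM camptothecin for at least 48 h at 37 C; viability read as ATP content by CellTiter-Glo luminescence.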
Of the large screens only hits and unclear results are named; the others gave an inactive call. Only some compounds are listed: those with a hit (about 19% of all), similar ones and a draw of the others. Unless noted, calls follow the shape of the dose curve; as a rule, active = well fitted curve in the direction sought with a large enough effect; inconclusive = small, poorly fitted or top-dose-only effect, or another doubt; inactive = no such curve, though single readings can be large; an effect the other way counts as inactive or inconclusive.

CCOCCCNC(=O)NC(CCC(C)C)c1c(-n2cccc2)sc2c1CCN(C)C2 (stereo unspecified)	DT40 TDP1 no CPT 16µM, TDP1 cell CPT 16µM (no result: HT1080-NT tox, IL-1B inflam inh, HT1080 IDH1KD tx, ELG1 DNA repair)
O=C(COc1ccc(S(=O)(=O)N2CCOCC2)cc1Cl)NCc1ccc2c(c1)OCO2	DT40 TDP1 no CPT inconclusive (no result: ELG1 DNA repair)
Cc1noc(C)c1C(=O)OCC(=O)/C=C1/N(C)c2ccccc2C1(C)C	DT40 TDP1 no CPT 12µM, TDP1 cell CPT inconclusive (no result: ELG1 DNA repair)
Cc1cccc(CN2C3=NCCCN3c3ccccc32)c1	HT1080-NT tox inconclusive, HT1080 IDH1KD tx inconclusive, DT40 TDP1 no CPT 15µM, TDP1 cell CPT 21µM
CCOC(=O)c1nnc2c(-c3ccc(F)cc3)c(C)nn2c1N	none (no result: HT1080-NT tox, IL-1B inflam inh, HT1080 IDH1KD tx, ELG1 DNA repair)
Cc1ccc(S(=O)(=O)CCCS(=O)(=O)c2ccc(C)cc2)cc1	none
COc1ccc(OCC(O)CNC(C)c2ccccc2)cc1 (stereo unspecified)	DT40 TDP1 no CPT inconclusive, TDP1 cell CPT inconclusive
CC(NC(=O)c1ccc2c(c1)OCO2)C(c1cccs1)N1CCOCC1 (stereo unspecified)	TDP1 cell CPT inconclusive
Cc1ccc(C2=Nc3ccccc3N=C(c3ccco3)C2)c(O)c1	none
Oc1c(N=NC(=S)Nc2ccccc2F)c2ccccc2n1Cc1ccc(F)cc1	DT40 TDP1 no CPT 2.31µM, ELG1 DNA repair 5.17µM, TDP1 cell CPT 5.17µM
COc1ccccc1NC(=O)C1=C(C)Nc2c(C(=O)Nc3ccc(F)cc3)cnn2C1c1ccc(Cl)cc1 (stereo unspecified)	DT40 TDP1 no CPT inconclusive, TDP1 cell CPT 13µM (no result: HT1080-NT tox, IL-1B inflam inh, HT1080 IDH1KD tx, ELG1 DNA repair)
COc1cc(NC(=O)c2cc3c(s2)-c2ccccc2OC3)cc(OC)c1OC	DT40 TDP1 no CPT 8.2µM, TDP1 cell CPT 16µM (no result: HT1080-NT tox, IL-1B inflam inh, HT1080 IDH1KD tx, ELG1 DNA repair)
COc1cccc(-n2c(SCC(N)=O)nc3c([nH]c4ccccc43)c2=O)c1	DT40 TDP1 no CPT 16.4µM, TDP1 cell CPT 18.4µM
Cc1cccc(OCC(O)Cn2c(=N)n(CCN3CCCCC3)c3ccccc32)c1 (stereo unspecified)	HT1080-NT tox 10µM, IL-1B inflam inh -51, HT1080 IDH1KD tx 11µM, DT40 TDP1 no CPT 13µM, ELG1 DNA repair inconclusive, TDP1 cell CPT 12µM
O=C1C=C(c2cc(C(F)(F)F)cc(C(F)(F)F)c2)C[C@@H](c2ccc(Cl)cc2)C1	DT40 TDP1 no CPT inconclusive, TDP1 cell CPT inconclusive
O=C(COC(=O)COc1ccccc1)Nc1ncc([N+](=O)[O-])s1	DT40 TDP1 no CPT inconclusive, TDP1 cell CPT 23µM
COc1ccc(N2CCN(C(=O)C3Cc4ccccc4N3C(C)=O)CC2)cc1 (stereo unspecified)	TDP1 cell CPT inconclusive (no result: HT1080-NT tox, IL-1B inflam inh, HT1080 IDH1KD tx, ELG1 DNA repair)
COc1ccc(-c2cc([C@H]3[C@H]4C=CC[C@@H](C)[C@@H]4C(=O)N3Cc3ccccc3)ccc2F)cc1	HT1080-NT tox inconclusive, HT1080 IDH1KD tx inconclusive, DT40 TDP1 no CPT 14.6µM, TDP1 cell CPT 13µM
O=C(CSc1ncc(-c2ccccc2)n1C1CCCC1)N1CCc2ccccc21	IL-1B inflam inh -61, HT1080 IDH1KD tx inconclusive, DT40 TDP1 no CPT 21µM, TDP1 cell CPT 23µM
Cc1cccc(NS(=O)(=O)c2ccc(C(=O)N3CCCCCC3)cc2)c1C	DT40 TDP1 no CPT 23µM, TDP1 cell CPT inconclusive

Screening results as filed in PubChem.
